Test results as given in PubChem BioAssay.
Activity calls are given as the source filed them. Unless noted, the rule behind the calls is not given here.

How the values were obtained:
[1] = A549 cell viability effects, profiling panel, calcein-AM fluorescence, 48 h, basal (AID 1162); settings: higher = more signal; note: test concentration not given here
[2] = adipocyte viability effects, profiling panel, cell-based, 3T3-L1 adipocytes, calcein-AM fluorescence, 48 h, basal (AID 1163); settings: 3T3-L1 adipocytes viability, higher = more signal; note: test concentration not given here
[3] = HepG2 cell viability effects, profiling panel, calcein-AM fluorescence, 48 h, basal (AID 1164); settings: higher = more signal; note: test concentration not given here
[4] = MM1S cell viability effects, profiling panel, calcein-AM fluorescence, 48 h, basal (AID 1165); settings: higher = more signal;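 note: viability of MM1S multiple myeloma cells under basal unstimulated conditions; test concentration not given here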
[5] = basal RPMI8226 viability, no added stimulus, profiling panel, cell-based, calcein-AM fluorescence, 48 h, PK04 Diversity Set (AID 1166); settings: RPMI8226 myeloma viability, higher = more signal;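 note: cells grown under basal conditions without added stimulus; test concentration not given here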
[6] = basal HepG2 mitochondrial membrane potential changes, profiling panel, cell-based, JC-1 fluorescence, 24 h, 100 nL compound (AID 1167); settings: higher = more signal; note: test concentration not given here
[7] = basal 3T3-L1 adipocyte mitochondrial potential changes, profiling panel, cell-based, JC-1 fluorescence, 3T3-L1 adipocytes, 24 h, 100 nL compound (AID 1168); settings: JC-1 mitochondrial fluorescence, higher = more signal, called active from +8 up or from −8 down; note: test concentration not given here
[8] = basal RPMI8226 mitochondrial membrane potential changes, profiling panel, cell-based, JC-1 fluorescence, 24 h, 100 nL compound (AID 1169); settings: RPMI8226 myeloma, JC-1 mitochondrial potential fluorescence, higher = more signal; note: test concentration not given here
[9] = basal MM1S mitochondrial membrane potential changes, profiling panel, cell-based, JC-1 fluorescence, 24 h, 100 nL compound (AID 1170); settings: higher = more signal; note: test concentration not given here
[10] = A549 lung cancer cell viability effects, profiling panel, resazurin fluorescence, 24 h, PK04 Diversity Set (AID 1171); settings: higher = more signal, called active from +8 up or from −8 down; note: test concentration not given here
[11] = HepG2 liver cancer cell viability effects, profiling panel, resazurin fluorescence, 24 h, PK04 Diversity Set (AID 1172); settings: higher = more signal; note: test concentration not given here
[12] = basal S. cerevisiae growth modulation, no modifier, primary screen, OD600, strain BY4716, 24 h, basal condition (AID 1173); settings: OD600, 24 h, higher = more signal, called active from +8 up or from −8 down
[13] = MM1S myeloma cell viability, profiling panel, resazurin fluorescence, basal, 24 h, PK04 Diversity Set (AID 1174); settings: higher = more signal, called active from +8 up or from −8 down;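 note: MM1S multiple myeloma cell line; test concentration not given here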
[14] = target: Dihydroorotate dehydrogenase (quinone), mitochondrial (Plasmodium falciparum (isolate 3D7)) (UniProt Q08210); test: PfDHODH enzyme inhibitors, primary screen, biochemical, C-terminal His tag, absorbance 600 nm (AID 1175); settings: DCIP absorbance 600 nm, higher = more signal, called active from +8 up or from −8 down;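 note: recombinant parasite enzyme with a five histidine tag at its C terminus; test concentration not given here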
Chain of Dihydroorotate dehydrogenase (quinone), mitochondrial (Plasmodium falciparum (isolate 3D7)) (Q08210 whole entry, looked up): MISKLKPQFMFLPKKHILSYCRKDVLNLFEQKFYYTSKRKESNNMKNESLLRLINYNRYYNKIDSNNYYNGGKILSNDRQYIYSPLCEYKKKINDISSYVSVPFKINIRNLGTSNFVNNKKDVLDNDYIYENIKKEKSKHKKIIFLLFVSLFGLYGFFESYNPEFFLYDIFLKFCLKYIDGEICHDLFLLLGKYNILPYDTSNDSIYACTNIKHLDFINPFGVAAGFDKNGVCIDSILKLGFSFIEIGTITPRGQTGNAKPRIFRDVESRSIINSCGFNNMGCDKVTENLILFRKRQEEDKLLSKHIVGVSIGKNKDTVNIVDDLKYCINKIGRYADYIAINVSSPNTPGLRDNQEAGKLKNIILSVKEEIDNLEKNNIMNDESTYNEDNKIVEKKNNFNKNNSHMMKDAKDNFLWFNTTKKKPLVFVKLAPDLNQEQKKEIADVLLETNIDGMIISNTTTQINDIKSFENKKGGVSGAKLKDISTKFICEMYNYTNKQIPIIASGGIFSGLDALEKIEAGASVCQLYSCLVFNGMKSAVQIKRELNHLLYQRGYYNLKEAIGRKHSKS

[15] = P. aeruginosa biofilm formation inhibitors, primary screen, strain PAO1, LB-PBS medium, absorbance 600 nm (AID 1176); note: test concentration not given here; settings: P. aeruginosa PAO1 growth/biofilm, A600, 12 h; higher = more signal
[16] = S. cerevisiae RM11-1a growth modifiers, primary screen, strain RM11-1a, OD600, basal, 24 h (AID 1177); settings: OD600, 24 h, higher = more signal, called active from +8 up or from −8 down;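 note: cultures grown under basal conditions with no added stressor; test concentration not given here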
[17] = E. coli acrAB mutant growth effects, primary screen, E. coli filamentation inducers, strain DRC39, OD650, 24 h (AID 1178); settings: higher = more signal, called active from +8 up or from −8 down;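 note: growth measured as culture turbidity by optical density at 650 nm; test concentration not given here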
[18] = E. coli acrAB mutant growth effects, primary screen, E. coli filamentation inducers, strain DRC39, OD650, 48 h (AID 1179);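 note: screen aims at cell division blockers that make cells filament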; settings: E. coli DRC39 delta-acrAB growth, higher = more signal, called active from +8 up or from −8 down
[19] = RPMI8226 myeloma cell viability, profiling panel, resazurin fluorescence, basal, 24 h, PK04 Diversity Set (AID 1180); settings: higher = more signal;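 note: RPMI8826 multiple myeloma cell line at 5000 cells per well; test concentration not given here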
[20] = target: E3 ubiquitin-protein ligase XIAP (Homo sapiens) (UniProt P98170); test: XIAP binders, primary screen, biophysical, small-molecule microarray, fluorescence 635 nm (AID 1181); settings: small-molecule microarray binding, higher = more signal;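 note: score merges 667 nm emission and signal to noise over triplicate slides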
Chain of E3 ubiquitin-protein ligase XIAP (Homo sapiens) (P98170 whole entry, looked up): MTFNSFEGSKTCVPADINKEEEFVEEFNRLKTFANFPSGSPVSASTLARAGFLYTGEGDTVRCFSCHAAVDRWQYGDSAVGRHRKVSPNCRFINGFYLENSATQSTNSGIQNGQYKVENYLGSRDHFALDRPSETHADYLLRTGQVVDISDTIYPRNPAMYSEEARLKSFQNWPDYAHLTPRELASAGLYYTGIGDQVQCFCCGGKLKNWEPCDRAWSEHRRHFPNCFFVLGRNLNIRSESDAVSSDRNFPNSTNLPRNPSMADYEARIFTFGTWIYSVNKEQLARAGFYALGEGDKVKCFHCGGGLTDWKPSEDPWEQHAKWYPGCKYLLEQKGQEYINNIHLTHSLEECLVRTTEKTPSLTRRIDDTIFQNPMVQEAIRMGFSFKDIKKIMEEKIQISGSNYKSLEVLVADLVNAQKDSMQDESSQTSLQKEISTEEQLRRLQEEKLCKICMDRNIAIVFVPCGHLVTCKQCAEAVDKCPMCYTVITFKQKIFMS

SMILES	z-score [1]	z-score [2]	z-score [3]	z-score [4]	z-score [5]	z-score [6]	z-score [7]	z-score [8]	z-score [9]	z-score [10]	z-score [11]	z-score [12]	z-score [13]	composite z-score [14]	z-score [15]	z-score [16]	z-score [17]	z-score [18]	z-score [19]	composite z-score [20]
CO[C@H]1COC(=O)CC=C[C@@H](C)[C@H](OC)COC(=O)[C@@H]2CCCN2C(=O)CC=C[C@@H]1C	0.976	0.308	-0.259	0.491	-0.394	0.0843	-0.0391 (inactive)	-0.83	1.22	0.572 (inactive)	0.251	-1.87 (inactive)	0.616 (inactive)	0.52 (inactive)	-0.638 (inactive)	-0.055 (inactive)	0.601 (inactive)	0.53 (inactive)	0.136	0.196
CO[C@H]1COC(=O)CC=C[C@H](C)COC(=O)[C@@H](C)NC(=O)CC=C[C@@H]1C	-0.752	0.197	-1.46	0.735	-1.5	0.187	-0.546 (inactive)	-0.111	-0.609	0.0702 (inactive)	-0.251	-0.695 (inactive)	1.31 (inactive)	-0.412 (inactive)	-0.16 (inactive)	-0.652 (inactive)	0.33 (inactive)	-1.21 (inactive)	0.961	0.0297
Cc1cc2c(nc1C)CCCCN2CC(C)ON=C[C@@H](C)[C@H](OCc1ccccc1)C(C)C (stereo not given in full)	-0.672	-0.44	-1.27	-2.94	-3.77	-1.91	-1.4 (inactive)	-0.262	0.034	4.05 (inactive)	1.48	-5.49 (inactive)	0.674 (inactive)	-0.983 (inactive)	0.675 (inactive)	-1.02 (inactive)	-0.152 (inactive)	-0.4 (inactive)	1.4	0.0856
COC(=O)[C@@H]1CC[C@@H](C)[C@H](c2ccc(Br)cc2)N1	0.376	0.931	0.232	-0.749	0.628	0.307	-0.00943 (inactive)	0.273	1.23	0.316 (inactive)	0.0869	-0.176 (inactive)	-0.0484 (inactive)	-0.275 (inactive)	0.766 (inactive)	-0.0446 (inactive)	-0.234 (inactive)	-0.0612 (inactive)	0.429	0.0548
CC[C@@H](c1ccccc1)n1c(=O)n2n(c1=O)[C@H]1[C@H](O)[C@@H]3O[C@@H]3C(=NOC[C@@H](O)COCc3ccco3)[C@H]1CC2	-0.335	-0.193	-0.378	-0.0533	-0.736	-1.44	-0.368 (inactive)	-0.465	0.432	0.0367 (inactive)	-0.466	0.626 (inactive)	-0.617 (inactive)	-0.337 (inactive)	-0.613 (inactive)	-1.11 (inactive)	0.243 (inactive)	0.047 (inactive)	-0.257	-0.117
CC(C)C[C@H](NC(=O)CCC1CC(OC(=O)NCc2cccc3ccccc23)CC2(CCCC(COC(=O)NCc3ccccc3)O2)O1)C(=O)NCC(c1ccccc1)c1ccccc1 (stereo not given in full)	-0.375	0.111	-0.429	-3.53	-0.971	-0.341	0.922 (inactive)	-0.802	-0.715	0.337 (inactive)	0.1	-0.245 (inactive)	0.284 (inactive)	-0.79 (inactive)	0.851 (inactive)	-0.0457 (inactive)	0.64 (inactive)	0.628 (inactive)	0.731	-0.242
CCOC(=O)[C@H](CC(C)C)NC(=O)CCC1CC(OC(=O)NCc2ccc3c(c2)OCO3)CC2(CCCC(COC(=O)NCc3cccc(C(F)(F)F)c3)O2)O1 (stereo not given in full)	0.112	0.214	-0.503	0.0777	-3.36	1.85	-0.176 (inactive)	0.525	-0.412	-0.175 (inactive)	-0.54	0.3 (inactive)	0.639 (inactive)	0.0645 (inactive)	-0.0691 (inactive)	0.683 (inactive)	-0.718 (inactive)	-0.0974 (inactive)	0.328	-0.148
C=COC[C@@H]1CN2[C@@H](CC[C@@H](C)[C@@H]2c2ccc(Br)cc2)C(=O)O1	-0.0396	0.566	-0.388	-1.04	-0.731	-0.284	0.347 (inactive)	-0.795	-0.228	0.378 (inactive)	-0.32	-4.37 (inactive)	-0.345 (inactive)	-3.12 (inactive)	-1.01 (inactive)	-0.889 (inactive)	-1.03 (inactive)	-1.65 (inactive)	0.169	-0.0669
CCOC(=O)[C@H](CC(C)C)NC(=O)CCC1CC(OC(=O)NCc2cccc3ccccc23)CC2(CCCC(COC(=O)NCCOc3ccccc3)O2)O1 (stereo not given in full)	2.15	0.519	0.335	-1.32	-0.273	1	0.661 (inactive)	-0.763	-0.985	1.33 (inactive)	0.329	-0.895 (inactive)	0.572 (inactive)	-0.785 (inactive)	-0.127 (inactive)	-0.879 (inactive)	0.0446 (inactive)	0.253 (inactive)	1.57	-0.142
COC(=O)[C@H](C)NC(=O)CCC1CC(OC(=O)NCc2ccc3c(c2)OCO3)CC2(CCCC(COC(=O)NCC(c3ccccc3)c3ccccc3)O2)O1 (stereo not given in full)	-0.641	0.155	-2.9	-3.53	-3.99	-1.01	-0.013 (inactive)	-0.0228	-0.794	1.76 (inactive)	0.0245	-1.23 (inactive)	0.177 (inactive)	-2.67 (inactive)	-0.895 (inactive)	0.0477 (inactive)	-0.341 (inactive)	0.532 (inactive)	-0.0511	-0.0734
C#CCCCON=C1C[C@@H](O)[C@@H](O)[C@@H]2[C@@H]3C(=O)N(c4ccc(F)cc4F)C(=O)[C@@H]3CC[C@@H]12	-0.194	-0.566	-1.07	0.344	-0.865	0.843	-1.15 (inactive)	0.0995	-0.413	0.193 (inactive)	1.49	-0.652 (inactive)	0.225 (inactive)	-0.278 (inactive)	-1.25 (inactive)	-1.07 (inactive)	-0.0313 (inactive)	-0.152 (inactive)	0.33	-0.0786
COc1ccc(O[C@H]2C=C[C@@H](c3ccccc3)O[C@@H]2CON=C2[C@H]3CCn4c(=O)n(-c5ccccc5)c(=O)n4[C@H]3[C@H](O)[C@@H]3O[C@H]23)cc1	0.455	-0.669	-0.0924	-2.98	-1.37	-0.0967	0.112 (inactive)	-0.921	-0.429	-1.55 (inactive)	-1.63	0.422 (inactive)	-2.53 (inactive)	-0.268 (inactive)	-0.0417 (inactive)	0.0056 (inactive)	0.694 (inactive)	0.731 (inactive)	-1.92	-0.403
C[C@@H]1NC(=O)[C@@H](C)COC(=O)[C@H](C)NC(=O)[C@@H](C)COC1=O	-0.838	1.19	0.1	-0.426	-0.604	0.503	0.42 (inactive)	0.0799	0.307	0.228 (inactive)	0.0907	-2.62 (inactive)	-0.325 (inactive)	-3.05 (inactive)	0.365 (inactive)	-1.09 (inactive)	-0.0144 (inactive)	-1.87 (inactive)	0.18	0.0714
Cc1ccc(S(=O)(=O)n2c3ccccc3c3nnc(C(=O)c4ccccc4)nc32)cc1	1.8	0.294	-0.284	-0.377	0.271	-2.96	0.839 (inactive)	-0.248	-0.956	-0.721 (inactive)	-0.148	-0.586 (inactive)	-0.508 (inactive)	-1.1 (inactive)	0.523 (inactive)	0.151 (inactive)	1.04 (inactive)	0.0979 (inactive)	-0.222	-0.256
COc1ccc(O[C@H]2C=C[C@@H](c3ccccc3)O[C@@H]2CON=CC[C@@H]2C=C[C@H](OC(C)=O)[C@@H](COC(C)=O)O2)cc1	0.0639	-0.0129	-0.555	0.306	-1.17	-1.33	-0.112 (inactive)	-0.0648	0.491	-0.247 (inactive)	0.185	2.06 (inactive)	-0.0893 (inactive)	0.0159 (inactive)	0.405 (inactive)	1.34 (inactive)	0.503 (inactive)	-0.185 (inactive)	-0.604	0.0391
CO[C@@H]1COC(=O)CC=C[C@H](C)[C@H](OC)COC(=O)[C@H](C)NC(=O)CC=C[C@H]1C	0.296	0.256	0.64	-0.0284	0.403	0.904	-0.878 (inactive)	0.403	0.273	0.932 (inactive)	0.774	-0.486 (inactive)	0.978 (inactive)	-0.165 (inactive)	-0.638 (inactive)	-0.363 (inactive)	0.853 (inactive)	-0.0907 (inactive)	0.453	0.0264
